PubChem BioAssay AID1159580 (chemical genetic matrix, 2015)
Several values for one entry are separate records, joined by “and”; a condition that tells them apart may be missing. Identical values can stand only once. The campaign covered roughly 5,500 compounds. About 2,000 (36%) were called active. Not shown: some 18% with an inconclusive outcome. Rule as the data show it: active = normalized growth mostly below about 0.91 (no sharp cut-off); inconclusive = no clear call, values can overlap the other calls; inactive = mostly above about 0.92. Some of the results follow.

Assay: chemical genetic growth profiling, strain panel (AID 1159580);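 also: tested at 20 µM; growth read once vehicle control cultures reached saturation at 30 °C; 1 = growth at the plate median or of vehicle wells; lower values mean less growth of the strain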
Conditions: S. cerevisiae deletion strains, growth OD

Measured: normalized growth

CC(C)NNC(=O)c1ccncc1
inactive: locus YAL013W, strain DEP1, stronger effect = lower value 1.01 | locus YAL021C, strain ccr4, stronger effect = lower value 1.02 | locus YAL026C, strain drs2, stronger effect = lower value 1.03 | locus YAL030W, strain snc1, stronger effect = lower value 0.997 | locus YAL040C, strain CLN3, stronger effect = lower value 0.985 | locus YBL061C, strain skt5, stronger effect = lower value 1.01 | locus YBR009C, strain hhf1, stronger effect = lower value 1.01 | locus YBR021W, strain FUR4, stronger effect = lower value 1 | locus YBR023C, strain chs3, stronger effect = lower value 1.01 | locus YBR171W, strain sec66, stronger effect = lower value 1.01 | locus YBR229C, strain ROT2, stronger effect = lower value 1 | locus YBR231C, strain swc5, stronger effect = lower value 1.03 | locus YBR279W, strain paf1, stronger effect = lower value 1.01 | locus YCL011C, strain gbp2, stronger effect = lower value 1.02 | locus YCL016C, strain dcc1, stronger effect = lower value 1.01 | locus YCL029C, strain bik1, stronger effect = lower value 1.02 | locus YCL061C, strain MRC1 (second series), stronger effect = lower value 0.986 | locus YCL069W, strain vba3, stronger effect = lower value 1.02 | locus YCR088W, strain abp1, stronger effect = lower value 1.02 | locus YDL005C, strain med2, stronger effect = lower value 1 | locus YDL035C, strain GPR1, stronger effect = lower value 1.01 | locus YDL040C, strain nat1, stronger effect = lower value 1 | locus YDL074C, strain BRE1, stronger effect = lower value 1.02 | locus YDL101C, strain DUN1, stronger effect = lower value 1 | locus YDL134C, strain PPH21, stronger effect = lower value 1.01 | locus YDL185W, strain tfp1, stronger effect = lower value 1.01 | locus YDL192W, strain arf1, stronger effect = lower value 1.02 | locus YDR001C, strain nth1, stronger effect = lower value 1 | locus YDR069C, strain doa4, stronger effect = lower value 1 | locus YDR101C, strain arx1, stronger effect = lower value 1.01 | locus YDR137W, strain rgp1, stronger effect = lower value 1.01 | locus YDR150W, strain NUM1, stronger effect = lower value 0.994 and 0.996 | locus YDR159W, strain sac3, stronger effect = lower value 0.978 | locus YDR162C, strain NBP2, stronger effect = lower value 1.01 | locus YDR195W, strain ref2 0.961 | locus YDR297W, strain sur2, stronger effect = lower value 1 | locus YDR318W, strain mcm21, stronger effect = lower value 1.02 | locus YDR334W, strain swr1, stronger effect = lower value 1.03 | locus YDR335W, strain msn5, stronger effect = lower value 1.01 | locus YDR363W, strain ESC2, stronger effect = lower value 1.02 | locus YDR388W, stronger effect = lower value 1.01 | locus YDR392W, strain spt3, stronger effect = lower value 1.03 | locus YDR502C, strain sam2, stronger effect = lower value 1.01 | locus YEL003W, strain gim4, stronger effect = lower value 1 | locus YEL037C, strain rad23, stronger effect = lower value 1.02 | locus YEL061C, strain CIN8 (second series), stronger effect = lower value 1.01 | locus YEL061C, strain CIN8, stronger effect = lower value 1 | locus YER002W, strain NOP16, stronger effect = lower value 1.01 | locus YER015W, strain faa2, stronger effect = lower value 1.02 | locus YER016W, strain bim1, stronger effect = lower value 1.01 | locus YER110C, stronger effect = lower value 1.02 | locus YER111C, strain swi4, stronger effect = lower value 0.999 | locus YER155C, strain BEM2 (second series), stronger effect = lower value 1.04 | locus YER155C, strain BEM2, stronger effect = lower value 1 | locus YER167W, strain BCK2, stronger effect = lower value 1.01 | locus YFR010W, strain ubp6, stronger effect = lower value 1.02 | locus YGL078C, strain dbp3, stronger effect = lower value 1.02 | locus YGL086W, strain mad1, stronger effect = lower value 1.01 | locus YGL167C, strain pmr1, stronger effect = lower value 0.996 | locus YGL173C, strain kem1, stronger effect = lower value 1.03 | locus YGL227W, strain vid30, stronger effect = lower value 0.998 | locus YGL240W, strain doc1, stronger effect = lower value 1.01 | locus YGL248W, strain PDE1, stronger effect = lower value 0.996 | locus YGL253W, strain hxk2, stronger effect = lower value 1.03 | locus YGR078C, strain PAC10, stronger effect = lower value 1.01 | locus YGR135W, strain pre9, stronger effect = lower value 1.01 | locus YGR229C, strain SMI1, stronger effect = lower value 1 and 0.992 | locus YGR252W, strain gcn5, stronger effect = lower value 1.05 | locus YHR013C, strain ard1, stronger effect = lower value 1.02 | locus YHR027C, strain rpn1, stronger effect = lower value 1.01 | locus YHR030C, strain SLT2, stronger effect = lower value 1 | locus YHR079C, strain IRE1 (second series), stronger effect = lower value 1.02 | locus YHR094C, strain hxt1, stronger effect = lower value 1.01 | locus YHR129C, strain ARP1, stronger effect = lower value 1 | locus YHR142W, strain chs7, stronger effect = lower value 1.03 | locus YHR200W, strain rpn10, stronger effect = lower value 1.02 | locus YIL066C, strain RNR3, stronger effect = lower value 1.02 | locus YIL073C, strain SPO22, stronger effect = lower value 1.04 | locus YIL125W, strain kgd1, stronger effect = lower value 1.01 | locus YIR030C, strain dcg1, stronger effect = lower value 1.02 | locus YJL092W, strain hpr5, stronger effect = lower value 1.01 | locus YJL095W, strain BCK1 (second series), stronger effect = lower value 1.02 | locus YJL095W, strain BCK1, stronger effect = lower value 1.02 | locus YJL115W, strain asf1, stronger effect = lower value 0.988 | locus YJL129C, strain trk1, stronger effect = lower value 0.998 | locus YJL134W, strain LCB3, stronger effect = lower value 1.01 | locus YJL154C, strain vps35, stronger effect = lower value 1.01 | locus YJL164C, strain tpk1, stronger effect = lower value 1.01 | locus YJL166W, strain qcr8, stronger effect = lower value 1.01 | locus YJL168C, strain set2, stronger effect = lower value 1.02 | locus YJL187C, strain SWE1 (second series), stronger effect = lower value 1.01 | locus YJL187C, strain SWE1, stronger effect = lower value 1.01
